Structure (SMILES): COc1cc2ncnc(Nc3cccc(Cl)c3F)c2cc1O[C@H]1CC[C@H]([C@@H]2NCCNC2=O)CC1 [BI00133844]
- Kinases covered (HCK): HCK

Structure (SMILES): COc1ccc2c(-c3ccnc(Nc4cccc(OC(F)(F)F)c4)n3)cnn2n1 [GW810372X]
- Kinases covered (HIPK1): HIPK1

Structure (SMILES): CCOc1ccc2c(-c3ccnc(Nc4cccc(C(F)(F)F)c4)n3)cnn2n1 [GW811761X]
- Kinases covered (HIPK2): HIPK2
- Kinases covered (HIPK3): HIPK3

Structure (SMILES): COC[C@@H](C)N[C@H]1CC[C@H](Nc2cc(-c3cccc(NCC4(C#N)CCOCC4)n3)c(Cl)cn2)CC1 [NVP-2]
- Kinases covered (HIPK4): HIPK4

Structure (SMILES): CCCc1cc(N2CCCN(C)CC2)nc2sc3c(N)ncnc3c12 [BI00604564]
- Kinases covered (Haspin): Haspin

Structure (SMILES): CCC(NN(C)C)=C1C(=O)Nc2ccc(C(C)=O)cc21 [BI00036838]
- Kinases covered (ICK): ICK

Structure (SMILES): Cc1cc(NC(=O)c2cccc(NC(=O)/C=C/CN(C)C)c2)ccc1Nc1nccc(-c2cccnc2)n1 [JNK-IN-7]
- Kinases covered (ICK): ICK

Structure (SMILES): c1ccc(-c2cc3ccncc3cc2OC2CCNCC2)cc1 [GSK1122999]
- Kinases covered (IKBKB): IKBKB

Source: publication PMC7826789 (International Journal of Molecular Sciences, 2021)
